VDR inhibitor: vitamin D3 receptor (human) inhibition | P11473 | VDR-SRC2-3 peptide fluorescence polarization, 2 h | Potency, µM, without a hit: max response, negative = inhibition, hits mostly inhibitors | 400,000 compounds, 0.93% hits; note: % is set by controls: 0 for no effect and ±100 for the full control effect
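Fluorescence polarization assay measuring small-molecule disruption of VDR binding to the coregulator peptide SRC2-3. Compounds were pin-transferred (23 nl) into the reagent mix and incubated 2 h at room temperature before reading.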
PLK1 PBD block: PLK1 (human) polo-box domain binding inhibition; P53350; Plk1 PBD binding of FITC phosphopeptide, fluorescence polarization; Potency, µM, without a hit: max response, negative = inhibition, usual class: inhibitors; 360,000 compounds, 2.8% hits; note: series mostly up to about 57 µM; % is set by controls: 0 for no effect and ±100 for the full control effect; nearly all actives have a fitted effect of over 65% in size
BAZ2B block: BAZ2B (human) inhibition. 360,000 compounds, 4.4% hits. AlphaScreen BAZ2B-H3K14Ac peptide displacement. Potency, µM (series often up to 114 µM), without a hit: at the highest dose activity change, negative = inhibition, actives largely listed as inhibitors. Q9UIF8; note: % is set by controls: 0 for no effect and ±100 for the full control effect; nearly all actives have a fitted effect of over 60% in size
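AlphaScreen displacement of biotin-H3(5-23)K14Ac peptide (50 nM final) from BAZ2B (50 nM final) in PBS pH 7.4, 0.01% Tween-20; complex preformed 30 min RT, then compounds (top 110 uM) 30 min RT, beads 20 min dark.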
G9a inh: blocks human histone lysine methyltransferase G9a; Q96KQ7; G9a H3K9 monomethylation, AlphaScreen, 2 h; Potency, µM (series often up to 102 µM), without a hit: at the highest dose activity, negative = inhibition, most hits filed as inhibitors; 350,000 compounds, 8.8% hits; note: % is set by controls: 0 for no effect and ±100 for the full control effect; nearly all actives have a fitted effect of over 75% in size
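Step 1: enzyme (final 20 nM) with compound, 15 min RT. Step 2: substrate peptide 500 nM and SAM 20 uM, 2 h RT. Step 3: anti-H3K9me1 antibody and AlphaScreen beads, 10 min, then plate read.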
HP1b binding inh: inhibitors of HP1-beta chromodomain binding to methylated histone tails. P83916. AlphaScreen HP1-beta / biotin-H3K9me3 peptide binding. Potency, µM (titrated, usually from 114 µM), without a hit: top-dose activity change, negative = inhibition, hits mostly inhibitors. 390,000 compounds, 0.56% hits. AID 540317; note: nearly all actives have a fitted effect of over 70% in size
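HP1-beta protein (50 nM final) preincubated 30 min at room temperature with biotinylated H3(1-18)K9me3 peptide (50 nM) in PBS pH 7.4, 0.01% Tween-20, then compound added for 30 min. AlphaScreen streptavidin donor/nickel chelate acceptor beads (10 ug/mL final), 30 min dark, luminescence read.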
JMJD2A Tudor: JMJD2A Tudor domain (human) inhibition; AID 504339; AlphaScreen JMJD2A-Tudor / H3K4me3 peptide binding; O75164; Potency, µM (series often up to 114 µM), inactives show at the highest dose activity change, negative = inhibition, hits mostly inhibitors; 390,000 compounds, 4.4% hits; note: % is set by controls: 0 for no effect and ±100 for the full control effect; nearly all actives have a fitted effect of over 50% in size
Target sequence (O75164 whole entry, looked up, the tested form may be a part): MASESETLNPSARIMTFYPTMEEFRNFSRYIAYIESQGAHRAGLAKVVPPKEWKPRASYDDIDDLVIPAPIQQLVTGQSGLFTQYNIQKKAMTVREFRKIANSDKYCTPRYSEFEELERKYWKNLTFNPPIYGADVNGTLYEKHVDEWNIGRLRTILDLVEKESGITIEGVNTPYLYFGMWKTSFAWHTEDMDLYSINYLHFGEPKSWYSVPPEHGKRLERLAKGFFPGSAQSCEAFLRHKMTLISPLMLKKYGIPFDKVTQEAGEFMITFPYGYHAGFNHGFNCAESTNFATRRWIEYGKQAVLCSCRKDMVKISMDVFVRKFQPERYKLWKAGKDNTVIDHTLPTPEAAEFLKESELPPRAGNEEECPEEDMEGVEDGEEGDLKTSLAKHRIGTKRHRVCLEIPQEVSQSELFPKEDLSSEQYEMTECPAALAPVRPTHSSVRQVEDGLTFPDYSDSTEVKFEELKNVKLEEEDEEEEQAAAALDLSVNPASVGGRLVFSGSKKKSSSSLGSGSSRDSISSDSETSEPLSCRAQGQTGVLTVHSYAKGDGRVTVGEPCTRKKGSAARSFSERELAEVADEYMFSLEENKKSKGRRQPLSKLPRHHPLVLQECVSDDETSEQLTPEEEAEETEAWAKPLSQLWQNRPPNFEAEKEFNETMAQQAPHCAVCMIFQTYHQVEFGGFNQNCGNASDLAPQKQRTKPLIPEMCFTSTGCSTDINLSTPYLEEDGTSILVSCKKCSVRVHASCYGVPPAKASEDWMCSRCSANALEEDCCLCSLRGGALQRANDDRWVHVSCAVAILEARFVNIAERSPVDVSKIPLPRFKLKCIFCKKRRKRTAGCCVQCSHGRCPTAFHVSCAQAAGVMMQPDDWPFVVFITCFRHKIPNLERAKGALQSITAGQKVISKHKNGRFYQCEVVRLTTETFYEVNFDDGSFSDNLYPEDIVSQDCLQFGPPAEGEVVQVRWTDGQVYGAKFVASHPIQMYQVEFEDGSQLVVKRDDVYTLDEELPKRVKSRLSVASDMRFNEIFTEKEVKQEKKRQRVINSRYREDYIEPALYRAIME
An asterisk follows results filed as active; ? = inconclusive; / = not tested or not shown; ! = repeats disagree; [ ] = dose if it differs, or a comment. Rows were chosen to be rich in hits. Some 11% of all compounds tested hit in one or more screens of this group. Calls come from the whole dose curve; as a rule, active = well fitted curve in the direction sought with a large enough effect; inconclusive = small, poorly fitted or top-dose-only effect, or another doubt; inactive = no such curve, though single readings can be large; an effect the other way counts as inactive or inconclusive. Potency is the fitted concentration of half-maximal effect.

SMILES	VDR inhibitor	PLK1 PBD block	BAZ2B block	G9a inh	HP1b binding inh	JMJD2A Tudor
O=C(N/N=C/c1ccccc1Cl)c1nc2ccc([N+](=O)[O-])cc2c(=O)[nH]1	?	24µM*	-17%	?	-16%	25µM*
Cc1nc2ccc(NC(=O)COc3ccccc3[N+](=O)[O-])cc2s1	-3%	2%	-2%	7%	36%	-6%
C/C(=N\NC(N)=S)C1(C)CCCCC1	-2%	-12%	-35%	50µM*	-17%	35µM*
Brc1cccc(/C=N\n2cnnc2)c1	-4%	5%	-30%	5%[59 µM]	13%	-14%
Cc1ccc(-c2csc(=Nc3ccccc3)n2CCCO)cc1	-6%	/	45µM*	16µM*	?	35µM*
O=C1C2=C(CCCC2)C(=O)N1c1cccc(OCCBr)c1	-16%	-5%	-6%	40µM*	45%	6%[57.1 µM]
Cc1ccccc1CN1CCNC(=O)C1CC(=O)O (stereo unspecified)	-8%	-9%	-2%	14µM*	20%	-8%
O=C(O)c1ccc2c(c1)C(=O)N([C@H](Cc1c3ccccc3cc3ccccc13)C(=O)O)C2=O	/	/	-8%	12%[12.7 µM]	/	?
Cc1ccc(-n2c(-c3ccccc3)n[nH]c2=S)cc1	-19%	?	?	0.89µM*	-23%	2.2µM*
Cc1ccc(CNC(=O)c2cnc3c(-c4ccccc4)c(C)nn3c2C)o1	4%	/	-20%	-2%[59 µM]	30%	-12%
Cc1ccc(C)c(N2CCN(C(=O)Cc3c(C(=O)O)[nH]c4ccc(Cl)cc34)CC2)c1	-7%	-27%	-21%	-31%	23%	-19%
Cn1cccc1Cc1nnc(SCC(=O)NCc2ccccc2Cl)n1-c1ccc(F)cc1	1%	-9%	?	79µM*	-3%	-35%
CC(C(=O)Nc1cc(C(F)(F)F)ccc1Cl)n1nnc2sc3c(c2c1=O)CCCC3 (stereo unspecified)	2%	/	-1%	-32%[59 µM]	24%	-16%
Cc1cccc(CNC(=O)c2ccc(Cn3c(SCc4cccc(F)c4)nc4cccnc43)cc2)c1	7%	/	11µM*	3.2µM*	?	4.5µM*
Brc1nc(Br)n(Cc2ccccc2)n1	4%	-8%	4%	16%	39%	-3%
CC(=O)N1Cc2ccccc2C(C)CC12CCCCC2 (stereo unspecified)	-16%	-9%	11%	19%[59 µM]	22%	1%
COc1cc(Nc2ccn3nccc3n2)cc(OC)c1OC	/	-10%	/	/	/	/
O=C1NC(=O)C(=Cc2ccco2)S1	10%	-8%	/	/	19%	-12%
Cc1cc2c(ncn2C)c(NS(=O)(=O)c2cc(Cl)ccc2Cl)c1C	-23%	-10%	11%	8.9µM*	35%	-10%
CN(C)c1ccc(C(CNS(=O)(=O)c2ccc(Cl)cc2)N2CCOCC2)cc1 (stereo unspecified)	5%	/	40µM*	?	-18%	?
CC(C)(C)C1CCc2onc(C(=O)Nc3sc4c(c3C(N)=O)CCCC4)c2C1 (stereo unspecified)	79µM*	/	0%	3.2µM*	?	-25%
CCOc1ccccc1N(C)S(=O)(=O)c1ccc2c(c1)CC(C)N2C(=O)C1CC1 (stereo unspecified)	-11%	1%	-25%	4%[59 µM]	70%	-7%
CNc1nn(-c2cccc(Cl)c2)nc1N	-9%	-17%	?	?	-3%	-11%[11.4 µM]
CS(=O)(=O)N1CCCC(C(=O)NCCCN2CCc3ccccc3C2)C1 (stereo unspecified)	-12%	-14%	30%	11µM*	14%	79µM*
c1ccc(CSc2nnc(NC3CCCCC3)s2)cc1	/	-15%	/	/	/	/
SMILES	VDR inhibitor	PLK1 PBD block	BAZ2B block	G9a inh	HP1b binding inh	JMJD2A Tudor
COc1ccc(Cl)cc1NC(=O)CSc1nc(NS(=O)(=O)c2ccccc2)cc(=O)[nH]1	1%	-16%	-28%	71µM*	-18%	?
Cc1sc2ncnc(N3CCC(C(=O)Nc4cc(C(F)(F)F)ccc4OCC(F)(F)F)CC3)c2c1C	-1%	-5%	/	/	26%	-26%
CC(C)OCCCN1C(=O)c2[nH]nc(-c3ccccc3O)c2C1c1cccc(OCc2ccccc2)c1 (stereo unspecified)	14%	/	-27%	15%[59 µM]	22%	-31%
CC(=O)c1cccc(NC(=O)c2oc(C)nc2C)c1	-8%	-19%	-2%	45µM*	-12%	-17%
CCCCNC1C(CC)C(CCC)C(C#N)(C#N)C1(C#N)C#N (stereo unspecified)	45µM*	-4%	5%	63%[59 µM]	50%	8%
COc1ccc(CN2CCN(c3ccccn3)CC2)c(OC)c1C	-12%	-3%	50µM*	/	?	56µM*
O=c1cc(CN2CCN(S(=O)(=O)c3ccccc3[N+](=O)[O-])CC2)nc2sccn12	12%	-7%	/	40µM*	45%	-7%
N#C/C(=C/c1cn(-c2ccccc2)nc1-c1cccc(OCc2ccccc2)c1)C(=O)NCCCn1ccnc1	12%	-1%	10µM*	-11%[59 µM]	?	40µM*
N#C/C(=C\c1ccc(-c2ccccc2Cl)o1)C(=O)Nc1nc2ccccc2s1	-16%	-21%	-1%	10%[59 µM]	14%	-32%
CC(=O)N1c2ccc(S(=O)(=O)N(C)C3CCCCC3)cc2CC1C (stereo unspecified)	-4%	-11%	-21%	5%	50%	-1%
S=C1NCN(Cc2ccco2)CN1c1cccc2ccccc12	-18%	-9%	-23%	-36%	22%	-24%
N#CCSc1nnc(Cc2ccc3c(c2)OCO3)o1	-17%	-24%	2%	26%	-10%	?
Brc1cc2c(cc1/C=N/Nc1nc(N3CCCCC3)nc(N3CCCCC3)n1)OCO2	/	/	?	-35%[59 µM]	/	/
COCCCN=C1NN=C(c2cc(C)n(-c3ccccc3)c2C)CS1	11%	-13%	?	71µM*	-7%	-36%
O=C(Cn1c(=O)oc2cc(S(=O)(=O)N3CCCCC3)ccc21)N1CCCCC1	13%	-1%	2%	-6%	15%[57 µM]	-5%
Cc1cccc(-c2nc3ccccc3c(=O)n2NC(=S)N(C)C)c1	50µM*	3µM*	-5%	8.9µM*	-47%	89µM*
CN(C(=O)COC(=O)CNC(=O)c1ccc(Cl)cc1Cl)c1ccccc1	-9%	-7%	-2%	10%	-5%	-13%
CC(C)(C)c1ccc(-c2n[nH]c(=S)n2C2CCCC2)cc1	-1%	-17%	2%	7.9µM*	16%	?
CC1(C)Cc2c(sc(NC(=O)C3CC(Cl)=CCC3C(=O)O)c2C#N)CO1 (stereo unspecified)	-11%	4%	-11%	/	21%	-10%

Screening results: PubChem, National Center for Advancing Translational Sciences (NCATS)
